# Bioassay records (PubChem BioAssay)
# Hits are enriched below; roughly 15% of the tested compounds scored in any of these assays.
# HCV inhibitor: qHTS Assay for Inhibitors of Hepatitis C Virus (HCV). Huh7.5.1 HCVcc-Cre infection, luciferase reporter, 44 h. Potency, µM (series often up to 41.8 µM), for the others: at the highest dose activity change, negative = inhibition, hits mostly inhibitors. actives 3.4% (n = 340,000). AID 651820, 2012; also: potency is read from the fitted curve at half-maximal effect; % is scaled to controls: 0 for no effect and ±100 for the full control effect
#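 Cells (1,000/well) were plated 4 h before compound, then infected with HCVcc-Cre virus (~0.5 moi). After 44 h further culture, infection was read as luciferase luminescence following a 15 min substrate incubation at room temperature.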
# Pf growth 48h: Primary qHTS for delayed death inhibitors of the malarial parasite plastid, 48 hour incubation | P. falciparum luciferase growth in erythrocytes, 48 h | Potency, µM (series often up to 28.7 µM), for the others: at the top dose activity change, negative = inhibition, most hits filed as inhibitors | actives 5.9% (n = 310,000) | AID 504832, 2011; also: potency is read from the fitted curve at half-maximal effect; % is scaled to controls: 0 for no effect and ±100 for the full control effect
#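 Growth was read as firefly luciferase luminescence after a 48 h, 37 C, 5% CO2 exposure of compounds to reporter-bearing P. falciparum cultures (0.1% parasitemia, 2% hematocrit final) in Albumax-supplemented RPMI 1640.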
# HCMV inh: qHTS Assay for inhibitors of the human cytomegalovirus (HCMV). AID 1259415, 2018. activity change, negative = inhibition, % at 57.5 µM. HFF cells, HCMV-luciferase reporter, 72 h; hits give low values. actives 4.5% (n = 410,000); in the data active = activity change below about -60%; inconclusive = no clear call, values can overlap the other calls; inactive = above about -39%; also: % is scaled to controls: 0 for no effect and ±100 for the full control effect
#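 After 16 h attachment at 37C, HFF cells received test compound and HCMV-luciferase (1 PFU/cell); reporter luminescence read 72 h later, data normalized against buffer-only and known inhibitor Salinomycin.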
# SARS PLP yeast: qHTS of Yeast-based Assay for SARS-CoV PLP | S. cerevisiae expressing SARS-CoV PLpro, growth rescue | Potency, µM (series often up to 32.9 µM), inactives show at the highest dose activity, positive = growth rescue, usual class: activators | actives 0.19% (n = 330,000); calls by dose curve; also: potency is read from the fitted curve at half-maximal effect; 0% is about no effect; nearly all actives have a fitted effect of over 55% in size
# Sm TGR inh: qHTS Assay for the Inhibitors of Schistosoma Mansoni Peroxiredoxins; Schistosoma mansoni thioredoxin glutathione reductase (TGR), Q962Y6; purified TGR, DTNB reduction, TNB absorbance 405 nm; Potency, µM (highest dose often 114 µM), inactives show at the highest dose activity change, negative = inhibition, usual class: inhibitors; actives 3% (n = 360,000); AID 485364, 2010; also: potency is read from the fitted curve at half-maximal effect; % is scaled to controls: 0 for no effect and ±100 for the full control effect; nearly all actives have a fitted effect of over 60% in size
#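 Kinetic colorimetric format: TGR-catalysed, NADPH-driven DTNB reduction monitored via TNB absorbance. Enzyme dispensed at 20 nM; compound exposure 15 min at room temperature before reaction start.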
# Pf growth 96h: Primary qHTS for delayed death inhibitors of the malarial parasite plastid, 96 hour incubation | P. falciparum luciferase reporter growth, 96 h | actives 6.9% (n = 320,000) | AID 504834, 2011 | Potency, µM (top dose mostly 28.7 µM), for the others: at the highest dose activity change, negative = inhibition, usual class: inhibitors; also: potency is read from the fitted curve at half-maximal effect; % is scaled to controls: 0 for no effect and ±100 for the full control effect
#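 Cell-based qHTS: luciferase-tagged P. falciparum in erythrocytes (2% hematocrit, 0.05% parasitemia final) incubated with compounds for 96 hours, 37 C, 5% CO2; luciferase detection reagent then added and luminescence measured.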
# * = called active by the depositor; ? = inconclusive; / = not tested or not shown; ! = a repeat was not active; [ ] = another dose, or the depositor's remark. Unless noted, calls follow the shape of the dose curve; as a rule, active = well fitted curve in the direction sought with a large enough effect; inconclusive = small, poorly fitted or top-dose-only effect, or another doubt; inactive = no such curve, though single readings can be large; an effect the other way counts as inactive or inconclusive.
SMILES,HCV inhibitor,Pf growth 48h,HCMV inh,SARS PLP yeast,Sm TGR inh,Pf growth 96h
CCN1/C(=C/c2sc(-c3ccccc3C)c[n+]2C)Sc2ccccc21,3.55µM*,?,-96.7*,-31.9%,4.2%,-9.6%
CCCCn1nnc(NC(=O)c2ccc(-c3cccc(Cl)c3)o2)n1,/,-10.0%,/,-12.4%,25.1µM*,60.2%
COc1ccc(CC(=O)N/N=C(/C)c2ccco2)cc1,11.0%,13.9%,?,0.9%,-0.4%,17.7%
Cc1ccc(NC2=CC(=O)C(=O)c3ccccc32)c(C)c1,?,0.828µM*,-96.3*,-7.3%,-20.3%,0.586µM*
O=C(COc1ccccc1)NC(NC(=S)Nc1ccccc1C(=O)O)C(Cl)(Cl)Cl (stereo not drawn),22.7%,-13.0%,-13.8,4.6%,-16.3%,22.8%
CC1=NNC(=O)C1C(c1ccc(Cl)cc1)C(C#N)C#N (stereo not drawn),-15.0%,8.1%,-14.9,-0.3%,11.2µM*,23.6%
O=C(CNSc1ccc([N+](=O)[O-])cc1[N+](=O)[O-])OCc1ccccc1,/,/,-24.4,/,/,/
COc1ccccc1N1CCN(C(=O)C(C)N(c2ccc(C)c(C)c2)S(C)(=O)=O)CC1 (stereo not drawn),?,?,-15.1,0.1%,0.3%,11.7µM*
O=S(=O)(c1ccc(Br)cc1)c1nc(-c2ccco2)oc1NCC1CCCO1 (stereo not drawn),28.3%,-2.3%,4.6,-2.6%,20µM*,43.9%
CC(=O)c1ccc(N2CCN(C(=O)CCC(=O)Nc3ccc4nc(N5CCN(C)CC5)cc(C)c4c3)CC2)cc1,8.91µM*,9.28µM*,1.3,0.2%,-11.7%,5.1%
O=C1CSc2ccc(S(=O)(=O)CCC(=O)NC3CCCCC3)cc2N1,12.8%,2.4%,0.0,2.3%,22.4µM*,?
Cn1nc(-c2ccc(C(=O)NC3CCCCC3)cc2)c2ccccc2c1=O,-5.5%,5.22µM*,17.2,-1.8%,0.4%,1.7%
COc1ccc(NC(=O)COC(=O)CNS(=O)(=O)/C=C/c2ccccc2)cc1OC,8.7%,-12.4%,2.8,3.0%,-9.6%,-23.4%
CCCN1C(=O)/C(=C/c2c(N3CCNC(=O)C3CC(=O)OC)nc3c(C)cccn3c2=O)SC1=S (stereo not drawn),/,?,/,0.9%,-7.0%,?
CCOc1ccc2c(C)cc(=O)oc2c1OCC,-8.2%,?,-1.9,2.3%,5.4%,39.4%
Cc1ccc2nc(C3CCCN(C(=S)Nc4cccc(C)c4C)C3)[nH]c2c1 (stereo not drawn),1.78µM*,-24.0%,?,-3.2%,-0.3%,17.1%
CN(c1ccccc1)S(=O)(=O)c1ccc(C(=O)N2CCN(c3ccccc3)CC2)cc1,/,/,-27.9,/,/,/
C[C@@H]1CN([C@@H](C)CO)C(=O)CCCn2cc(nn2)CO[C@H]1CN(C)S(=O)(=O)c1ccccc1F,/,/,3.3,/,/,/
CC(C)(C)C(=O)Cn1ncc(Br)c(Br)c1=O,10µM*,-30.6%,-101.0*,-0.7%,/,7.4%
O=C(c1cccs1)c1cn(Cc2ccccc2Cl)c2ccccc12,?,/,-4.2,-11.6%,1.1%,?
O=C(c1ccco1)N1CCN(S(=O)(=O)c2ccc(Oc3ccccc3)cc2)CC1,14.1µM*,-11.7%,?,-25.0%,16.2%,-24.6%
COc1ccc(-n2c(=O)c3ccccc3n(CC(=O)NCCc3ccccc3)c2=O)c(OC)c1,/,/,-25.5,/,-7.7%,/
c1ccc(-c2csc(=Nc3cccnc3)n2CC2CCCO2)cc1 (stereo not drawn),2.4%,?,-35.8,-1.4%,-0.5%,?
CCn1c(CCc2ccccc2)nc2ccccc21,-17.4%,?,22.0,-1.2%,-18.1%,0.131µM*
CCOc1cc(CN2CCN(c3cccc(C(F)(F)F)c3)CC2)ccc1O,-9.7%,?,-20.9,1.1%,44.7µM*,54.1%
SMILES,HCV inhibitor,Pf growth 48h,HCMV inh,SARS PLP yeast,Sm TGR inh,Pf growth 96h
CC(C)c1nc(SCC(=O)N2c3ccccc3CC2C)c2ccccc2n1 (stereo not drawn),?,?,?,-11.4%,5.3%,?
CC(=O)Nc1cc(-c2ccc(N3CCN(C)CC3)cc2)cn2c(-c3ccc(F)c(Cl)c3)cnc12,/,/,-29.7,/,/,/
CCN(CC)c1ccc(/C=c2\sc3nc4ccccc4n3c2=O)c(O)c1,?,8.28µM*,-36.0,0.1%,-14.1%,10.4µM*
COc1ccc(CNC(=O)C2CCN(S(=O)(=O)c3ccc4c(c3)CC(C)N4C(=O)C3CC3)CC2)cc1 (stereo not drawn),?,?,-30.6,-3.6%,-0.3%,14.7µM*
Cc1nnc(SCC(=O)Nc2cc(C(C)(C)C)nn2-c2ccccc2)s1,8.4%,-5.8%,?,12.9%,5.4%,-0.2%
CCC(=O)Nc1c(C)ccc2nsnc12,2.6%,/,92.2,11.9%,9.4%[11.4 µM],-2.9%
COc1ccc2c(c1)[C@@H](NC(=O)OCc1ccccc1)[C@H](C)[C@@H](c1ccccc1)N2Cc1cccc(F)c1,/,/,-9.8,/,/,/
Cc1ccc2nc(-c3ccc(NC(=O)C4CCCO4)cc3)[nH]c2c1 (stereo not drawn),-26.1%,/,3.9,-13.7%,0.6%,-74.0%
Cc1cc(C)n(-c2nnc(N3CCN(c4ccc(F)cc4)CC3)nn2)n1,-11.1%,?,20.2,-0.9%,3.4%,0.37µM*
c1ccc2c(c1)[nH]c1c3ccccc3sc21,11.2µM*,67.3%,-1.1,-0.8%,-0.3%,101.2%
COc1cccc(N2CCN(C(=O)c3ccc(CS(=O)c4cccc(Cl)c4)o3)CC2)c1 (stereo not drawn),/,/,-69.5*,/,-32.5%,/
CC(=O)N1c2ccc(S(=O)(=O)N3CCC(C(=O)NCc4ccc(N(C)C)cc4)CC3)cc2CC1C (stereo not drawn),?,-18.9%,-32.6,-0.3%,-16.1%,-16.8%
CCOC(=O)/C=c1/s/c(=C/c2ccccc2OC)c(=O)n1CC(=O)N1CCOCC1,1.2%,/,3.2,/,/,/
CCOC(=O)c1cnc2ccc(Br)cc2c1NCCCN1CCOCC1,-7.6%,?,-25.2,-4.1%,44.7µM*,9.6%
COc1cc2c(cc1NC(=O)/C=C/c1ccccc1)oc1ccccc12,7.08µM*,-2.3%,-64.2*,-1.4%,-23.0%,3.3%
O=C(CCn1c(=O)c2cccn2c2ccc(F)cc21)NCCc1ccccc1Cl,/,/,?,/,2.6%,/
CC(=O)c1ccc(S(=O)(=O)N2CCN(C(=O)c3ccccc3Cc3ccccc3)CC2)cc1,4.8%,-59.5%,-21.3,-1.6%,-2.9%,-95.8%
